Some test systems named below: DU-145 prostate; K-562 leukemia; MALME-3M melanoma; MDA-MB-231 breast; RXF 393 renal; SF-268 CNS; SF-295 CNS; SF-539 CNS; UACC-257 melanoma; M14 melanoma; HCT-15 colon; HT29 colon; SNB-75 CNS; SNB-19 CNS; U251 CNS; PC-3 prostate; SK-MEL-5 melanoma; UACC-62 melanoma; LOX IMVI melanoma; SK-MEL-28 melanoma.
Common to all, as to assay: NCI-60 one-dose screen, 48 h (100 = growth as untreated, 0 = no growth, -100 = all killed)
Common to all, as to details: 10 µM unless noted

Structures are written as SMILES. This is part of a sample that, as a whole, favours compounds with a hit. Of some 83,000 tested, about 20% had one in any assay.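 Growth was measured after 48 h exposure to one concentration of compound in 96-well plates. Values under 10 count as active.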 Values without a mark were called inactive. Calls of active or inactive are those of the source.

As to `CN(Cc1cc(Br)cc(Br)c1O)Cc1cc(Br)cc(Br)c1O`, the growth was 54.8% in the test with DU-145 prostate; 21.3% with K-562 leukemia; 73.2% with MALME-3M melanoma; 39.6% with MDA-MB-231 breast; 55.4% in the test with RXF 393 renal; 45.3% in the test on SF-268 CNS. Moreover, the growth with SF-295 CNS is 32.1%; in the test on SF-539 CNS it was 39.5%; in the test with UACC-257 melanoma, 46.8%; with M14 melanoma, 37.3%; in the test on HCT-15 colon it was 22.2%; in the test with HT29 colon, 32.9%. The growth is 61.5% in the test on SNB-75 CNS; 40.5% with SNB-19 CNS; 32.8% with U251 CNS; 39.5% in the test on PC-3 prostate; 3.66% (active) in the test on SK-MEL-5 melanoma; 18.8% with UACC-62 melanoma. In addition, the figures for the growth in the test on LOX IMVI melanoma and in the test on SK-MEL-28 melanoma were 34.6% and 74%, respectively.
For the compound `COc1ccc(N2CCC(=S)NC2=S)cc1`, the growth with DU-145 prostate is 108%; with K-562 leukemia, 100%; in the test with MALME-3M melanoma, 101%; in the test on MDA-MB-231 breast, 103%; with RXF 393 renal it was 119%; with SF-268 CNS, 94.2%. Besides, the growth in the test with SF-295 CNS was 101%; in the test on SF-539 CNS, 99.9%; in the test with UACC-257 melanoma, 102%; with M14 melanoma it was 109%; in the test on HCT-15 colon, 101%; in the test with HT29 colon, 104%. The growth in the test with SNB-75 CNS was 71.6%; in the test on SNB-19 CNS, 94.5%; in the test with U251 CNS, 101%; with PC-3 prostate, 107%; in the test with SK-MEL-5 melanoma it was 98.2%; with UACC-62 melanoma, 90.3%. Moreover, the values for the growth with LOX IMVI melanoma and in the test with SK-MEL-28 melanoma were 95.3% and 113%, respectively.
Consider `O=C(Nc1cc(Cl)ccc1O)c1cccc(Nc2ccnc(C(F)(F)F)c2)c1`, for which the growth was 54.9% in the test on DU-145 prostate; 7.05% (active) in the test on K-562 leukemia; 53.1% with MALME-3M melanoma; 34.1% in the test on MDA-MB-231 breast; 65.8% in the test on RXF 393 renal; 55.2% in the test on SF-268 CNS. Further, the growth in the test with SF-295 CNS is 2.92% (active); with SF-539 CNS it was 48.1%; with UACC-257 melanoma, 32.3%; in the test with M14 melanoma, 38.5%; in the test on HCT-15 colon, 42.9%; in the test on HT29 colon, 87.4%. The growth with SNB-75 CNS is 61.4%; in the test on SNB-19 CNS it was 44%; in the test on U251 CNS, 43.2%; in the test on PC-3 prostate it was 28.2%; with SK-MEL-5 melanoma, 4.5% (active); in the test with UACC-62 melanoma, 15.5%. Also, the growth in the test with LOX IMVI melanoma is 38.5%; in the test on SK-MEL-28 melanoma it was 88.1%.
Regarding `O=C1/C(=C/c2ccccn2)NC(=S)N1c1ccccc1Cl`, the growth in the test on DU-145 prostate was 54.1%; with K-562 leukemia, 39.7%; in the test with MALME-3M melanoma it was 67.7%; in the test on MDA-MB-231 breast, 36.4%; in the test on RXF 393 renal, -7.86% (active); in the test with SF-268 CNS it was 83.5%. Also, the growth with SF-295 CNS is 55.9%; with SF-539 CNS it was 67.3%; with UACC-257 melanoma it was 74.5%; with M14 melanoma it was 42.3%; with HCT-15 colon, 38.2%; in the test with HT29 colon, 71.1%. Also, the growth is 82% with SNB-75 CNS; 58.6% in the test with SNB-19 CNS; 34.6% in the test with U251 CNS; 52.2% with PC-3 prostate; 57.9% in the test with SK-MEL-5 melanoma; 66.7% with UACC-62 melanoma. Also, the growth in the test on LOX IMVI melanoma was 12.1%; in the test on SK-MEL-28 melanoma, 74%.
On to `O=C(CCCCCCN1CC(=O)N2[C@H](c3ccc(Br)cc3)c3[nH]c4ccccc4c3C[C@@H]2C1=O)NO`, for which the growth in the test with DU-145 prostate is 57.5%; with K-562 leukemia, 14.7%; with MALME-3M melanoma it was 20.4%; in the test with MDA-MB-231 breast it was 43.7%; in the test with RXF 393 renal, 42.4%; in the test with SF-268 CNS, 71.4%. The growth with SF-295 CNS was 67.2%; in the test on SF-539 CNS it was 43.7%; with UACC-257 melanoma, 34.9%; in the test on M14 melanoma, 46.6%; in the test with HCT-15 colon, 103%; in the test with HT29 colon, 53%. For the same compound, the growth was 31.9% with SNB-75 CNS; 57.1% in the test with SNB-19 CNS; 42.6% in the test on U251 CNS; 39.1% with PC-3 prostate; 26% in the test with SK-MEL-5 melanoma; 13.8% in the test with UACC-62 melanoma. For the same compound, the values for the growth with LOX IMVI melanoma and in the test with SK-MEL-28 melanoma were 12.3% and 33.9%, respectively.
In the case of `Cn1cc(-c2ccc(-c3cn(C)c4ccc(Cl)cc34)[nH]2)c2cc(Cl)ccc21`, the growth was 32% with DU-145 prostate; -29.8% (active) in the test with K-562 leukemia; -59.1% (active) in the test on MALME-3M melanoma; -48.5% (active) with MDA-MB-231 breast; -51.3% (active) in the test with RXF 393 renal; -67.2% (active) in the test with SF-268 CNS. Further, the growth in the test on SF-295 CNS is -15.1% (active); in the test with SF-539 CNS, -56.1% (active); in the test on UACC-257 melanoma, -34.7% (active); with M14 melanoma, -75.2% (active); with HCT-15 colon, -66.3% (active); with HT29 colon, 21.9%. In addition, the growth in the test on SNB-75 CNS is -59.9% (active); in the test on SNB-19 CNS, -68.5% (active); with U251 CNS, -100% (active); in the test with PC-3 prostate, -56.5% (active); in the test with SK-MEL-5 melanoma it was -98.6% (active); in the test on UACC-62 melanoma, -82.3% (active). Moreover, the growth in the test on LOX IMVI melanoma is -95.2% (active); in the test with SK-MEL-28 melanoma, -52.9% (active).
As to `O=C(C1CCCCC1)[C@@H]1[C@]2(C(=O)NC3CCCCC32)[C@@H]2CCCN2[C@@]12C(=O)NC1CCC(Cl)CC12` (stereo not given in full), the growth is -98% [100 µM] (active) with DU-145 prostate; -66% [100 µM] (active) in the test with K-562 leukemia; -66.4% [100 µM] (active) in the test with MALME-3M melanoma; -71.7% [100 µM] (active) with MDA-MB-231 breast; -66.6% [100 µM] (active) in the test with RXF 393 renal; -77.4% [100 µM] (active) in the test with SF-268 CNS. The growth with SF-295 CNS was -92.5% [100 µM] (active); in the test on SF-539 CNS, -93.3% [100 µM] (active); in the test with UACC-257 melanoma, -77.8% [100 µM] (active); in the test on M14 melanoma it was -83.2% [100 µM] (active); in the test with HCT-15 colon it was -83.4% [100 µM] (active); with HT29 colon, -85.2% [100 µM] (active). In addition, the growth with SNB-75 CNS is -68.8% [100 µM] (active); in the test with SNB-19 CNS it was -92.5% [100 µM] (active); in the test with U251 CNS it was -90.6% [100 µM] (active); with PC-3 prostate it was -87.9% [100 µM] (active); in the test with SK-MEL-5 melanoma, -97.1% [100 µM] (active); with UACC-62 melanoma it was -95.4% [100 µM] (active). For the same compound, the growth is -83.4% [100 µM] (active) with LOX IMVI melanoma and -83% [100 µM] (active) with SK-MEL-28 melanoma.

These data come from PubChem BioAssay (NCI).
